Source: PubChem
PAX8 inh HTS – inhibitors of PAX8-driven TPO luciferase reporter, primary screen, RMG-I cells, single concentration; SteadyGlo, 24 h; inhibition, % at 12.6 µM; 360,000 compounds, 1.2% hits; AID 652154, 2013;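 active = mean replicate inhibition at least 60% with every replicate also reaching 60%; inconclusive = only one of the two criteria is met; inactive = mean below 60% and not all replicates reaching 60%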;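 also: luciferase light reporting Pax8 driven TPO promoter activity; plate controls were median of neutral control wells for no effect and mitoxantrone controls for full effect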
EWS-Fli inh – EWS/Fli-driven NR0B1 reporter inhibitors, primary screen, A673 cells, NR0B1 luciferase, luminescence, MLPCN library; viability-normalised; inhibition, % at 12.6 µM; 350,000 compounds, 0.67% hits; AID 651661, 2012;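 active = mean inhibition of at least 50% after viability correction, with every replicate also passing that limit; inconclusive = mean reaches 50% but only one of two replicates passes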;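 also: firefly luciferase signal divided by Alamar Blue viability fluorescence both relative to DMSO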
CF NFkB block – inhibitors of PAF-induced NF-kB signaling, primary screen, cell-based, GFP fluorescence, uHTS; KKLEB NF-kB-GFP reporter, GFP fluorescence overnight; inhibition, % at 5 µM; 360,000 compounds, 0.86% hits;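 active = at least 50% inhibition at 5 µM, scaled per plate between neutral and stimulator controls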;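 also: PAF is a Pseudomonas aeruginosa culture filtrate used as stimulus; plate controls were PAF-stimulated DMSO wells for no effect and unstimulated DMSO wells for full effect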
HIF-2a inh – HIF-2a reporter inhibitors, primary screen, luminescence, 786-0 RCC cells; 786-0 RCC cells HIF-2a reporter, luciferase luminescence, overnight; inhibition, % at 18.8 µM; 360,000 compounds, 0.72% hits;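 active = inhibition of the luminescence signal of 40% or more relative to plate controls, in a single-dose primary screen at 18.75 µM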
KKLEB tox – cytotoxicity in KKLEB CF airway cells, primary screen, cytotoxicity control for CF NF-kB inhibitor project, cell-based, uHTS, fluorescence assay plates; AID 602141, 2011; KKLEB CF airway cells viability, ATPlite luminescence, overnight; active compounds read low; cells stimulated with P. aeruginosa culture filtrate; activity change (cytotoxicity), % at 5 µM; 360,000 compounds, 0.36% hits;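 active = corrected activity change at or below -50% at 5 µM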
Mdm2 MdmX conf – retested Mdm2-MdmX interaction blockers, confirmation, cell-based, luminescence, single concentration, set 2. 740 compounds, 99% hits. shares compounds with HIF-2a inh. SaOS-2 split-luciferase Mdm2/MdmX complementation. inhibition, % at 8 µM;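 active = mean inhibition of the luminescence signal across two replicates at or above 26 percent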
Target sequence (O15151 whole entry, looked up): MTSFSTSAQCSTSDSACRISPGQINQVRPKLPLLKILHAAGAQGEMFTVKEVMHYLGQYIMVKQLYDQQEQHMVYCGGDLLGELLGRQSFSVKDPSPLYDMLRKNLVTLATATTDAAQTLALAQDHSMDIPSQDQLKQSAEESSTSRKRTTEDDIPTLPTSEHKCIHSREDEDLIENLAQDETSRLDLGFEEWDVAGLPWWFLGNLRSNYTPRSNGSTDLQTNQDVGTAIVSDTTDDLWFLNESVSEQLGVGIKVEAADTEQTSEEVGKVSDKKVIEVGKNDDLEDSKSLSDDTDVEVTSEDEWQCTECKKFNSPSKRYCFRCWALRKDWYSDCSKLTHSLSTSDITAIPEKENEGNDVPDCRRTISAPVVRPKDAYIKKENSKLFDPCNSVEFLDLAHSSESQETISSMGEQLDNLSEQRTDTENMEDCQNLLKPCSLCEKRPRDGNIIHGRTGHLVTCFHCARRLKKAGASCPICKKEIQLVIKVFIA
Target sequence (Q00987 whole entry, looked up): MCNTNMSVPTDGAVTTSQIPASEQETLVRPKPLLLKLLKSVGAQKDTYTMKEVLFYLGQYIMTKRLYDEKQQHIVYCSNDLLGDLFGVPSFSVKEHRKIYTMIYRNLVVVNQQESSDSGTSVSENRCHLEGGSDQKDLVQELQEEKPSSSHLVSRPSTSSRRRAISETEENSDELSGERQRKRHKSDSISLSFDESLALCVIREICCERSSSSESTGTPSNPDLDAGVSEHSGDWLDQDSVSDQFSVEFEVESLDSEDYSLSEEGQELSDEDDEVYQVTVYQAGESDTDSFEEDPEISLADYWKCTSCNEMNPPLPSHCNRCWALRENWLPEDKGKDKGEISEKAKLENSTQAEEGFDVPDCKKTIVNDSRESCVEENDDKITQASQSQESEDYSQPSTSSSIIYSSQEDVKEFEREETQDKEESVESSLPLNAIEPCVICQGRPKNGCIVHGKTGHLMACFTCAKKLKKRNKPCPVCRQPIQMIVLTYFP
HIF-2a inh conf – HIF-2a reporter inhibitor retest, confirmation, luminescence, 786-0 RCC cells | shares compounds with HIF-2a inh | HIF-2a luciferase reporter luminescence, overnight | inhibition, % at 18.8 µM | 1,800 compounds, 56% hits | AID 651580, 2012;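 active = mean inhibition across four replicates of at least 40 percent at the single tested concentration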
HIF-1a cs – HIF-1a luciferase reporter signal reduction – MiaPaCa-2 cells, single concentration, counter-screen for HIF-2a inhibitor project, confirmation; shares compounds with HIF-2a inh; MiaPaCa-2 HIF-1a luciferase reporter, desferoxamine, overnight; inhibition, % at 18.8 µM; 1,800 compounds, 72% hits;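 active = mean inhibition of the reporter signal across four replicates at the single tested dose of 50% or more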
An asterisk follows results filed as active; ! = not active in a repeat. Rows were chosen to be rich in hits. Some 2.1% of all compounds tested hit in one or more screens of this group.

Results for Nc1c(Cl)ncnc1N/N=C/c1ccc2ccccc2n1 ?
PAX8 inh HTS: 1; EWS-Fli inh: -8; CF NFkB block: -23; HIF-2a inh: -162; KKLEB tox: -10

Results for C[C@@H]1CN([C@H](C)CO)C(=O)c2cc(NC(=O)Nc3ccccc3)ccc2O[C@@H](C)CCCCO[C@@H]1CN(C)C(=O)c1ccccc1 ?
PAX8 inh HTS: -22; EWS-Fli inh: 14

How did COC(=O)c1cc(=O)n(Cc2ccc(F)cc2)c(=Nc2ccccc2)s1 do in these assays?
PAX8 inh HTS: 4; EWS-Fli inh: 21; CF NFkB block: 18; HIF-2a inh: 53*; KKLEB tox: 0; HIF-2a inh conf: 26; HIF-1a cs: 48

What do the screens show for `C[C@@H]1CN([C@H](C)CO)C(=O)Cc2cc(NC(=O)Nc3ccc(C(F)(F)F)cc3)ccc2O[C@H]1CN(C)S(=O)(=O)c1cccs1`?
PAX8 inh HTS: -18; EWS-Fli inh: -5

What do the screens show for `COc1ccc(/C=N/NC(=O)c2cccc(C(=O)N/N=C/c3ccc(OC)c(OC)c3)n2)cc1OC`?
PAX8 inh HTS: 0; EWS-Fli inh: 5; CF NFkB block: -21; HIF-2a inh: -3; KKLEB tox: -3

Results for Nc1nc(F)nc2c1ncn2[C@@H]1O[C@H](CO)[C@@H](O)[C@H]1O ?
PAX8 inh HTS: 108*; EWS-Fli inh: 45; CF NFkB block: 81*; HIF-2a inh: 57*; KKLEB tox: -28; HIF-2a inh conf: 55*; HIF-1a cs: 107*

What do the screens show for `CC(=O)/C(=C/c1ccccc1)C(=O)Nc1ccccc1C`?
PAX8 inh HTS: 18; EWS-Fli inh: 3; CF NFkB block: 26; HIF-2a inh: 92*; KKLEB tox: -12; HIF-2a inh conf: 88*; HIF-1a cs: 103*

What do the screens show for `O=C(C[C@@H]1CC[C@H]2[C@@H](COC[C@@H](O)CN2C(=O)c2cnccn2)O1)N1CCN(c2ccccc2)CC1`?
PAX8 inh HTS: -2; EWS-Fli inh: -4

How did CC(=O)N(C(C)=O)c1ccc(Oc2ccc(Oc3ccc(N(C(C)=O)C(C)=O)cc3)cc2)cc1 do in these assays?
PAX8 inh HTS: -3; EWS-Fli inh: -27; CF NFkB block: 40; HIF-2a inh: 68*; KKLEB tox: 18; HIF-2a inh conf: 87*; HIF-1a cs: 50

What do the screens show for `C[C@@H]1CN([C@@H](C)CO)C(=O)CCCn2cc(nn2)CO[C@@H]1CN(C)C(=O)Nc1ccc(C(C)(C)C)cc1`?
PAX8 inh HTS: -1; EWS-Fli inh: -1

How did Cc1cccc(C(=O)Nc2ccc(C(=O)/C=C/c3cccnc3)cc2)c1 do in these assays?
PAX8 inh HTS: -53; CF NFkB block: 38; HIF-2a inh: 76*; KKLEB tox: -16; HIF-2a inh conf: -104; HIF-1a cs: 104*

What do the screens show for `CO[C@@H]1CN(C)C(=O)c2cc(NC(=O)C3CCCC3)ccc2OC[C@@H](C)N(C(=O)c2ccccc2)C[C@H]1C`?
PAX8 inh HTS: -17; EWS-Fli inh: -2

What do the screens show for `O=C(CCl)Nc1ccccc1Sc1ccc(Cl)cc1`?
CF NFkB block: 5; HIF-2a inh: 34; KKLEB tox: -9; Mdm2 MdmX conf: 103*

How did COC(=O)c1ccccc1NC1=C/C(=N\S(=O)(=O)c2cccs2)c2ccccc2C1=O do in these assays?
PAX8 inh HTS: 30; EWS-Fli inh: -15; CF NFkB block: 83*; HIF-2a inh: -28; KKLEB tox: -72*; Mdm2 MdmX conf: 96*

Results for COc1cc(/C=N/O)ccc1OCc1ccc(C(=O)O)cc1 ?
PAX8 inh HTS: 94*; CF NFkB block: 6; HIF-2a inh: 89*; KKLEB tox: -11; HIF-2a inh conf: 90*; HIF-1a cs: -74

Results for CCNC(=O)NC(=O)C(C)OC(=O)CCCSc1nc2ccccc2s1 (stereo not given) ?
PAX8 inh HTS: 27; EWS-Fli inh: 8; CF NFkB block: -23; HIF-2a inh: 68*; KKLEB tox: -3; HIF-2a inh conf: 86*; HIF-1a cs: 68*

Results for O=S(=O)(c1ccccc1)N1CCN(Cc2cccc(OCCO)c2)CC1 ?
PAX8 inh HTS: -6; EWS-Fli inh: -13

What do the screens show for `CO[C@H]1CN(C)C(=O)c2ccc(NC(=O)CC(F)(F)F)cc2OC[C@H](C)N(S(=O)(=O)c2cn(C)cn2)C[C@H]1C`?
PAX8 inh HTS: -2; EWS-Fli inh: 1

Results for CCS(=O)(=O)NCC[C@H]1CC[C@H](NC(=O)C2CCC2)[C@@H](CO)O1 ?
PAX8 inh HTS: 2; EWS-Fli inh: 4

Results for C[C@@H]1CN([C@@H](C)CO)C(=O)c2cc(NS(=O)(=O)c3cccs3)ccc2O[C@@H](C)CCCCO[C@H]1CN(C)C(=O)Nc1ccc(F)cc1 ?
PAX8 inh HTS: 13; EWS-Fli inh: -3

How did Cc1ccccc1OCC(O)CNC1CCC(NCC(O)COc2ccccc2C)CC1 (stereo not given) do in these assays?
PAX8 inh HTS: 114*; EWS-Fli inh: 69*; CF NFkB block: 38; HIF-2a inh: 93*; KKLEB tox: -37; Mdm2 MdmX conf: 103*; HIF-2a inh conf: 21; HIF-1a cs: 105*

What do the screens show for `Cc1ccc(C(C)C)c(OCc2ccc(C(=O)N/N=C/c3ccc(C(=O)O)cc3)cc2)c1`?
PAX8 inh HTS: -50; EWS-Fli inh: 32; CF NFkB block: 8; HIF-2a inh: 67*; KKLEB tox: -1; HIF-2a inh conf: 81*; HIF-1a cs: -13

How did CC(C)(C)n1nc(-c2ccc(F)cc2)c2c(N)ncnc21 do in these assays?
CF NFkB block: 31; HIF-2a inh: 43*; KKLEB tox: -8; HIF-2a inh conf: 45*; HIF-1a cs: 22

Results for COc1cc(SC#N)ccc1N=Cc1c(C)[nH]n(-c2ccc(C)c(C)c2)c1=O ?
PAX8 inh HTS: 33; EWS-Fli inh: 11; CF NFkB block: 3; HIF-2a inh: 14; KKLEB tox: 1; Mdm2 MdmX conf: 98*

What do the screens show for `C[C@H](CO)N1C[C@H](C)[C@H](CN(C)C)Oc2ccc(NS(C)(=O)=O)cc2CC1=O`?
PAX8 inh HTS: -7; EWS-Fli inh: -8
